# What was measured:
# Experiment in all cases: SPOT peptide array binding signal intensity (averaged, normalized) (arbitrary units (background-subtracted, floor 0; scale differs between SH3 domains)); higher = stronger binding of the SH3 domain to the peptide
# AgAbp1 = target: AgAbp1
# Procedure, shortened: (§1)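 Peptides were synthetic 15-mers on cellulose membranes, with every cysteine replaced by serine. They were incubated overnight at 4°C with GST-SH3 domains from four yeast species at 10 μg/ml in TBS-based blocking buffer. Binding signal, the replicate-averaged normalized and background-subtracted spot intensity, is in arbitrary units that differ between domains.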
# AgBbc1 = target: AgBbc1
# Procedure, shortened: as §1
# AgBem1-D1 = target: AgBem1-D1
# Procedure, shortened: as §1
# AgBzz1-D1 = target: AgBzz1-D1
# Procedure, shortened: as §1
# AgBzz1-D2 = target: AgBzz1-D2
# Procedure, shortened: as §1
# AgCyk3 = target: AgCyk3
# Procedure, shortened: as §1
# AgFus1 = target: AgFus1
# Procedure, shortened: as §1
# AgHof1 = target: AgHof1
# Procedure, shortened: as §1
# AgHse1 = target: AgHse1
# Procedure, shortened: as §1
# AgLsb1 = target: AgLsb1
# Procedure, shortened: as §1
# AgLsb4 = target: AgLsb4
# Procedure, shortened: as §1
# AgMyo5 = target: AgMyo5
# Procedure, shortened: as §1
# AgNbp2 = target: AgNbp2
# Procedure, shortened: as §1
# AgRvs167 = target: AgRvs167
# Procedure, shortened: as §1
# AgSho1 = target: AgSho1
# Procedure, shortened: as §1
# AgSla1-D1-D2 = target: AgSla1-D1-D2
# Procedure, shortened: as §1
# AgSla1-D3 = target: AgSla1-D3
# Procedure, shortened: as §1
# CaAbp1-D1 = target: CaAbp1-D1
# Procedure, shortened: as §1
# CaAbp1-D2 = target: CaAbp1-D2
# Procedure, shortened: as §1
# CaBbc1 = target: CaBbc1
# Procedure, shortened: as §1
# CaBem1-D1 = target: CaBem1-D1
# Procedure, shortened: as §1
# CaBzz1-D1 = target: CaBzz1-D1
# Procedure, shortened: as §1
# CaBzz1-D2 = target: CaBzz1-D2
# Procedure, shortened: as §1
# CaCyk3 = target: CaCyk3
# Procedure, shortened: as §1
# CaFus1 = target: CaFus1
# Procedure, shortened: as §1
# CaHof1 = target: CaHof1
# Procedure, shortened: as §1
# CaHse1 = target: CaHse1
# Procedure, shortened: as §1
# CaLsb1 = target: CaLsb1
# Procedure, shortened: as §1
# CaLsb4 = target: CaLsb4
# Procedure, shortened: as §1
# CaMyo5 = target: CaMyo5
# Procedure, shortened: as §1
# CaNbp2 = target: CaNbp2
# Procedure, shortened: as §1
# CaRvs167 = target: CaRvs167
# Procedure, shortened: as §1
# CaRvs167-3 = target: CaRvs167-3
# Procedure, shortened: as §1
# CaSho1 = target: CaSho1
# Procedure, shortened: as §1
# CaSla1-D1-D2 = target: CaSla1-D1-D2
# Procedure, shortened: as §1
# CaSla1-D3 = target: CaSla1-D3
# Procedure, shortened: as §1
# ScAbp1 = target: ScAbp1
# Procedure, shortened: as §1
# ScBbc1 = target: ScBbc1
# Procedure, shortened: as §1
# ScBem1-D1 = target: ScBem1-D1
# Procedure, shortened: as §1
# ScBzz1-D1 = target: ScBzz1-D1
# Procedure, shortened: as §1
# ScBzz1-D2 = target: ScBzz1-D2
# Procedure, shortened: as §1
# ScCyk3 = target: ScCyk3
# Procedure, shortened: as §1
# ScFus1 = target: ScFus1
# Procedure, shortened: as §1
# ScHof1 = target: ScHof1
# Procedure, shortened: as §1
# ScHse1 = target: ScHse1
# Procedure, shortened: as §1
# ScLsb1 = target: ScLsb1
# Procedure, shortened: as §1
# ScLsb2 = target: ScLsb2
# Procedure, shortened: as §1
# ScLsb3 = target: ScLsb3
# Procedure, shortened: as §1
# ScLsb4 = target: ScLsb4
# Procedure, shortened: as §1
# ScMyo3 = target: ScMyo3
# Procedure, shortened: as §1
# ScMyo5 = target: ScMyo5
# Procedure, shortened: as §1
# ScNbp2 = target: ScNbp2
# Procedure, shortened: as §1
# ScPex13 = target: ScPex13
# Procedure, shortened: as §1
# ScRvs167 = target: ScRvs167
# Procedure, shortened: as §1
# ScSho1 = target: ScSho1
# Procedure, shortened: as §1
# ScSla1-D1-D2 = target: ScSla1-D1-D2
# Procedure, shortened: as §1
# ScSla1-D3 = target: ScSla1-D3
# Procedure, shortened: as §1
# SpAbp1-D1 = target: SpAbp1-D1
# Procedure, shortened: as §1
# SpBbc1 = target: SpBbc1
# Procedure, shortened: as §1
# SpBzz1-D1 = target: SpBzz1-D1
# Procedure, shortened: as §1
# SpBzz1-D2 = target: SpBzz1-D2
# Procedure, shortened: as §1
# SpCyk3 = target: SpCyk3
# Procedure, shortened: as §1
# SpHof1 = target: SpHof1
# Procedure, shortened: as §1
# SpHof1-2 = target: SpHof1-2
# Procedure, shortened: as §1
# SpHof1-3 = target: SpHof1-3
# Procedure, shortened: as §1
# SpHse1 = target: SpHse1
# Procedure, shortened: as §1
# SpLsb1 = target: SpLsb1
# Procedure, shortened: as §1
# SpLsb4 = target: SpLsb4
# Procedure, shortened: as §1
# SpMyo1 = target: SpMyo1
# Procedure, shortened: as §1
# SpNbp2 = target: SpNbp2
# Procedure, shortened: as §1
# SpPex13 = target: SpPex13
# Procedure, shortened: as §1
# SpRvs167 = target: SpRvs167
# Procedure, shortened: as §1
# SpSla1-D1-D2 = target: SpSla1-D1-D2
# Procedure, shortened: as §1
# SpSla1-D3 = target: SpSla1-D3
# Procedure, shortened: as §1
binder,measurement,setting,value
NPLPKEPRLPKRKVA,SPOT peptide array binding signal intensity,AgAbp1,16
same,SPOT peptide array binding signal intensity,AgBbc1,254
same,SPOT peptide array binding signal intensity,AgBem1-D1,66.5
same,SPOT peptide array binding signal intensity,AgBzz1-D1,48
same,SPOT peptide array binding signal intensity,AgBzz1-D2,78.5
same,SPOT peptide array binding signal intensity,AgCyk3,1
same,SPOT peptide array binding signal intensity,AgFus1,20
same,SPOT peptide array binding signal intensity,AgHof1,28
same,SPOT peptide array binding signal intensity,AgHse1,134
same,SPOT peptide array binding signal intensity,AgLsb1,3.25
same,SPOT peptide array binding signal intensity,AgLsb4,2040
same,SPOT peptide array binding signal intensity,AgMyo5,≤ 0
same,SPOT peptide array binding signal intensity,AgNbp2,25
same,SPOT peptide array binding signal intensity,AgRvs167,23
same,SPOT peptide array binding signal intensity,AgSho1,37
same,SPOT peptide array binding signal intensity,AgSla1-D1-D2,28
same,SPOT peptide array binding signal intensity,AgSla1-D3,9
same,SPOT peptide array binding signal intensity,CaAbp1-D1,655
same,SPOT peptide array binding signal intensity,CaAbp1-D2,376
same,SPOT peptide array binding signal intensity,CaBbc1,1010
same,SPOT peptide array binding signal intensity,CaBem1-D1,30
same,SPOT peptide array binding signal intensity,CaBzz1-D1,122
same,SPOT peptide array binding signal intensity,CaBzz1-D2,95.5
same,SPOT peptide array binding signal intensity,CaCyk3,6.5
same,SPOT peptide array binding signal intensity,CaFus1,190
same,SPOT peptide array binding signal intensity,CaHof1,2
same,SPOT peptide array binding signal intensity,CaHse1,10.8
same,SPOT peptide array binding signal intensity,CaLsb1,4
same,SPOT peptide array binding signal intensity,CaLsb4,3890
same,SPOT peptide array binding signal intensity,CaMyo5,4
PPLPRAPPVPPATFE,SPOT peptide array binding signal intensity,AgAbp1,16
same,SPOT peptide array binding signal intensity,AgBbc1,0.5
same,SPOT peptide array binding signal intensity,AgBem1-D1,40.5
same,SPOT peptide array binding signal intensity,AgBzz1-D1,18
same,SPOT peptide array binding signal intensity,AgBzz1-D2,≤ 0
same,SPOT peptide array binding signal intensity,AgCyk3,0.5
same,SPOT peptide array binding signal intensity,AgFus1,≤ 0
same,SPOT peptide array binding signal intensity,AgHof1,43.2
same,SPOT peptide array binding signal intensity,AgHse1,15
same,SPOT peptide array binding signal intensity,AgLsb1,17.2
same,SPOT peptide array binding signal intensity,AgLsb4,≤ 0
same,SPOT peptide array binding signal intensity,AgMyo5,434
same,SPOT peptide array binding signal intensity,AgNbp2,107
same,SPOT peptide array binding signal intensity,AgRvs167,≤ 0
same,SPOT peptide array binding signal intensity,AgSho1,6
same,SPOT peptide array binding signal intensity,AgSla1-D1-D2,5
same,SPOT peptide array binding signal intensity,AgSla1-D3,≤ 0
same,SPOT peptide array binding signal intensity,CaAbp1-D1,21.5
same,SPOT peptide array binding signal intensity,CaAbp1-D2,20
same,SPOT peptide array binding signal intensity,CaBbc1,79.2
same,SPOT peptide array binding signal intensity,CaBem1-D1,23
same,SPOT peptide array binding signal intensity,CaBzz1-D1,243
same,SPOT peptide array binding signal intensity,CaBzz1-D2,39.5
same,SPOT peptide array binding signal intensity,CaCyk3,1.5
same,SPOT peptide array binding signal intensity,CaFus1,47
same,SPOT peptide array binding signal intensity,CaHof1,1.5
same,SPOT peptide array binding signal intensity,CaHse1,≤ 0
same,SPOT peptide array binding signal intensity,CaLsb1,≤ 0
same,SPOT peptide array binding signal intensity,CaLsb4,≤ 0
same,SPOT peptide array binding signal intensity,CaMyo5,104
same,SPOT peptide array binding signal intensity,CaNbp2,1100
same,SPOT peptide array binding signal intensity,CaRvs167,≤ 0
same,SPOT peptide array binding signal intensity,CaRvs167-3,≤ 0
same,SPOT peptide array binding signal intensity,CaSho1,14
same,SPOT peptide array binding signal intensity,CaSla1-D1-D2,2
same,SPOT peptide array binding signal intensity,CaSla1-D3,1
same,SPOT peptide array binding signal intensity,ScAbp1,4.5
same,SPOT peptide array binding signal intensity,ScBbc1,≤ 0
same,SPOT peptide array binding signal intensity,ScBem1-D1,≤ 0
same,SPOT peptide array binding signal intensity,ScBzz1-D1,4.5
same,SPOT peptide array binding signal intensity,ScBzz1-D2,≤ 0
same,SPOT peptide array binding signal intensity,ScCyk3,≤ 0
same,SPOT peptide array binding signal intensity,ScFus1,11
same,SPOT peptide array binding signal intensity,ScHof1,241
same,SPOT peptide array binding signal intensity,ScHse1,≤ 0
same,SPOT peptide array binding signal intensity,ScLsb1,1
same,SPOT peptide array binding signal intensity,ScLsb2,11
same,SPOT peptide array binding signal intensity,ScLsb3,84
same,SPOT peptide array binding signal intensity,ScLsb4,≤ 0
same,SPOT peptide array binding signal intensity,ScMyo3,1100
same,SPOT peptide array binding signal intensity,ScMyo5,463
same,SPOT peptide array binding signal intensity,ScNbp2,200
same,SPOT peptide array binding signal intensity,ScPex13,95
same,SPOT peptide array binding signal intensity,ScRvs167,33.5
same,SPOT peptide array binding signal intensity,ScSho1,81
same,SPOT peptide array binding signal intensity,ScSla1-D1-D2,≤ 0
same,SPOT peptide array binding signal intensity,ScSla1-D3,≤ 0
same,SPOT peptide array binding signal intensity,SpAbp1-D1,7
same,SPOT peptide array binding signal intensity,SpBbc1,1
same,SPOT peptide array binding signal intensity,SpBzz1-D1,566
same,SPOT peptide array binding signal intensity,SpBzz1-D2,23.2
same,SPOT peptide array binding signal intensity,SpCyk3,≤ 0
same,SPOT peptide array binding signal intensity,SpHof1,1
same,SPOT peptide array binding signal intensity,SpHof1-2,707
same,SPOT peptide array binding signal intensity,SpHof1-3,125
same,SPOT peptide array binding signal intensity,SpHse1,30.8
same,SPOT peptide array binding signal intensity,SpLsb1,1.75
same,SPOT peptide array binding signal intensity,SpLsb4,≤ 0
same,SPOT peptide array binding signal intensity,SpMyo1,422
same,SPOT peptide array binding signal intensity,SpNbp2,17
same,SPOT peptide array binding signal intensity,SpPex13,≤ 0
same,SPOT peptide array binding signal intensity,SpRvs167,88
same,SPOT peptide array binding signal intensity,SpSla1-D1-D2,3
same,SPOT peptide array binding signal intensity,SpSla1-D3,≤ 0
